Records with an inconclusive call do not appear. Calls of active or inactive are those of the source. Unless noted, calls come from the whole dose curve; as a rule, active = well fitted curve in the direction sought with a large enough effect; inconclusive = small, poorly fitted or top-dose-only effect, or another doubt; inactive = no such curve, though single readings can be large; an effect the other way counts as inactive or inconclusive.
Experiments:
[1] = biological target: Guanine nucleotide-binding protein G(i) subunit alpha-1 (Homo sapiens) (UniProt P63096); assay: qHTS Assay for Inhibitors of RGS12 GoLoco Motif Activity (Green Fluorophore) (AID 879);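 note: negative values mean loss of peptide binding seen as reduced polarization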
Procedure, shortened: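 Fluorescence polarization assay: 50 nM Gαi1 with 10 nM FITC-labeled RGS12 GoLoco peptide in 10 mM Tris pH 7.5, 150 mM NaCl, 0.1 mM GDP, 0.05% NP40, 10 min at room temperature with compound.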

[2] = biological target: Pyruvate kinase (Leishmania mexicana) (UniProt Q27686); assay: qHTS Validation Assay for Inhibitors of Leishmania Mexicana Pyruvate Kinase (AID 945); note: potency is the fitted concentration of half-maximal effect
Procedure, shortened: (§1)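 Eight-point qHTS titrations; enzyme 0.2 nM LmPYK (E451W mutant); substrates 0.5 mM PEP, 0.1 mM ADP; 7 mM MgCl2; 1 h room temperature; PKLight luminescence normalized to neutral control.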

[3] = biological target: Pyruvate kinase PKM (Homo sapiens) (UniProt P14618); assay: qHTS Assay for Activators of Human Muscle Pyruvate Kinase (AID 954; active = well fitted curve in the direction sought with a large enough effect, not every such curve was filed as active)
Procedure, shortened: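 Purified human PKM2 (0.1 nM) with 0.5 mM PEP (Km) and 0.1 mM ADP in 50 mM imidazole pH 7.2, KCl, MgCl2, 1 h at room temperature; ATP formed read by coupled luciferase luminescence. Normalized to no-enzyme/110 uM thiadiazolimine inhibition; 0.3 nM enzyme column for activation.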

[4] = biological target: Pyruvate kinase PKM (Homo sapiens) (UniProt P14618); assay: qHTS Assay for Inhibitors of Human Muscle Pyruvate Kinase (AID 958); conditions: purified human PKM enzyme activity
Procedure, shortened: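 A coupled luminescent readout tracked ATP made from ADP by purified PKM2. Final conditions included 0.1 nM enzyme, PEP and ADP at 0.5 and 0.1 mM, pH 7.2 imidazole buffer with BSA, and a one-hour room-temperature reaction.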

[5] = biological target: Pyruvate kinase (Leishmania mexicana) (UniProt Q27686); assay: qHTS Validation Assay for Activators of Leishmania Mexicana Pyruvate Kinase (AID 959)
Procedure, shortened: as §1

[6] = biological target: Alpha-galactosidase A (Homo sapiens) (UniProt P06280); assay: Counterscreen for Glucocerebrosidase Inhibitors: qHTS Assay for Human alpha-Galactosidase at pH 4.5 (AID 992)
Procedure, shortened: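 Human enzyme (2 nM) with 80 uM 4-methylumbelliferyl alpha-D-galactopyranoside in 50 mM citric acid, 0.005% Tween-20, pH 4.5, 20 min at room temperature. Compounds 0.7 nM–77 uM; fluorescence Ex 365/Em 440 after pH 10 stop; AC50 from Hill fits.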

[7] = biological target: alpha-glucosidase (Oryza sativa, rice) (UniProt Q653V4); assay: Counterscreen for Glucocerebrosidase Inhibitors: qHTS Assay for Rice alpha-Glucosidase at pH 5.0 (AID 997)
Procedure, shortened: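 Rice alpha-glucosidase (4 nM final) with 400 uM 4-methylumbelliferyl-alpha-D-glucopyranoside in citrate buffer pH 5.0, 20 min at room temperature, stopped at pH 10; fluorescence 365/440 nm, compounds 0.7 nM–77 uM, AC50 from Hill fits.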

[8] = biological target: DNA dC->dU-editing enzyme APOBEC-3G (Homo sapiens) (UniProt Q9HC16); assay: qHTS for inhibitors of Vif-A3G interactions: Validation (AID 588379)
Procedure, shortened: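 HeLa cells stably expressing Vif and A3G-eYFP, 700 cells/well, incubated overnight at 37 deg C, then exposed to compound overnight at 37 deg C. Inhibition of Vif-mediated degradation read as increased yellow fluorescence (Ex 488/Em 500-530) by laser-scanning cytometry.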

[9] = S16 Schwann cell viability assay (CellTiter-Glo assay) (AID 624031);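 note: native untransfected S16 rat Schwann cells; cellular ATP luminescence as a viability measure; nearly all actives have a fitted effect of over 70% in size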
Procedure, shortened: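 Following overnight culture in 10% FBS DMEM, parental S16 rat Schwann cells are dosed for 24 h at 37 °C. Viability is read as CellTiter-Glo luminescence and expressed as % activity relative to DMSO (0%) and no-cell wells.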

[10] = S16 Schwann cell PMP22 intronic element firefly luciferase assay (AID 624032); note: nearly all actives have a fitted effect of over 30% in size
Procedure, shortened: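 Luciferase reporter of PMP22 intronic-element expression in stably transfected S16 rat Schwann cells, read by ONE-Glo luminescence after 24 h compound exposure at 37 C. Activity scaled between DMSO (0%) and positive-control PTC124; concentration-effect curves quality-classified.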

[11] = tested on: AA1029; assay: qHTS profiling for inhibitors of Plasmodium falciparum proliferation (AID 504749); note: nearly all actives have a fitted effect of over 60% in size; conditions: P. falciparum in erythrocytes, SYBR Green DNA, 72 h; series mostly up to 28.7 µM
Procedure, shortened: (§2)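 Three-day growth assay of blood-stage parasites in erythrocytes (0.3% parasitemia, 2.5% hematocrit) at 37 C, 5% CO2, quantified by SYBR Green DNA staining after overnight detergent lysis.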

[12] = tested on: CP260; assay: as above; conditions: P. falciparum in erythrocytes, SYBR Green DNA, 72 h; series mostly up to 28.7 µM
Procedure, shortened: as §2

[13] = tested on: CP297; assay: as above; conditions: P. falciparum in erythrocytes, SYBR Green DNA, 72 h; series mostly up to 28.7 µM
Procedure, shortened: as §2

[14] = tested on: CP315; assay: as above; conditions: P. falciparum in erythrocytes, SYBR Green DNA, 72 h; series mostly up to 28.7 µM
Procedure, shortened: as §2

[15] = tested on: DIV14; assay: as above; conditions: P. falciparum in erythrocytes, SYBR Green DNA, 72 h; series mostly up to 28.7 µM
Procedure, shortened: as §2

[16] = tested on: DIV17; assay: as above; conditions: P. falciparum in erythrocytes, SYBR Green DNA, 72 h; series mostly up to 28.7 µM
Procedure, shortened: as §2

[17] = tested on: JCK; assay: as above; conditions: P. falciparum in erythrocytes, SYBR Green DNA, 72 h; series mostly up to 28.7 µM
Procedure, shortened: as §2

[18] = tested on: TAB165; assay: as above; conditions: P. falciparum in erythrocytes, SYBR Green DNA, 72 h; series mostly up to 28.7 µM
Procedure, shortened: as §2

Measured: Potency

Sequence of Pyruvate kinase (Leishmania mexicana) (Q27686 2-499 E452W): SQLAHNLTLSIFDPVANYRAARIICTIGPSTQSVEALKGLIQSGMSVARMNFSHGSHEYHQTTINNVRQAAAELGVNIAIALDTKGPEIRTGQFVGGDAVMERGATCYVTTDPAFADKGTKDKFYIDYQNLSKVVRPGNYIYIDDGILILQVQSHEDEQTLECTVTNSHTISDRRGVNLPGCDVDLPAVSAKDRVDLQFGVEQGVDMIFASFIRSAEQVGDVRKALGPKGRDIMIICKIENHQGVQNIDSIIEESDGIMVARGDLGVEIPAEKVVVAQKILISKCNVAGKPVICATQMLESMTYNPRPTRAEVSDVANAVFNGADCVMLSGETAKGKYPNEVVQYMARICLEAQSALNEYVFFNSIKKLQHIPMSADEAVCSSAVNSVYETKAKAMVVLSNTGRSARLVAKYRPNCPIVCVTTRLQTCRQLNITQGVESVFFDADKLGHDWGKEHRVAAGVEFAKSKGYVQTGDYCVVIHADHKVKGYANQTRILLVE
Sequence of Pyruvate kinase PKM (Homo sapiens) (P14618 whole entry, looked up): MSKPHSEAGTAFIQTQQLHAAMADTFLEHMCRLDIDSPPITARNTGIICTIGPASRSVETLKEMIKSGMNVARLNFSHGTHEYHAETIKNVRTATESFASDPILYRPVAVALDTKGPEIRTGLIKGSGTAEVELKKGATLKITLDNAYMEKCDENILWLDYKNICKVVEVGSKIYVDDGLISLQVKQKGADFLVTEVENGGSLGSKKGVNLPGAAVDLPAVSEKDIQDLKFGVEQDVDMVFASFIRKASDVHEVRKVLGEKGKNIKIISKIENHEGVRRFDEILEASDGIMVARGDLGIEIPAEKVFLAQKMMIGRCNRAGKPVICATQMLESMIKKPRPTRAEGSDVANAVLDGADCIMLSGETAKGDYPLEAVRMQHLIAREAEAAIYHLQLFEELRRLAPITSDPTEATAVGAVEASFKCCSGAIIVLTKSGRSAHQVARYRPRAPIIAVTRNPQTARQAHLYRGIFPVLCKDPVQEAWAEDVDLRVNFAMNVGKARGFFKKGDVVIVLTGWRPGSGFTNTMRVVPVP
Sequence of Guanine nucleotide-binding protein G(i) subunit alpha-1 (Homo sapiens) (P63096 whole entry, looked up): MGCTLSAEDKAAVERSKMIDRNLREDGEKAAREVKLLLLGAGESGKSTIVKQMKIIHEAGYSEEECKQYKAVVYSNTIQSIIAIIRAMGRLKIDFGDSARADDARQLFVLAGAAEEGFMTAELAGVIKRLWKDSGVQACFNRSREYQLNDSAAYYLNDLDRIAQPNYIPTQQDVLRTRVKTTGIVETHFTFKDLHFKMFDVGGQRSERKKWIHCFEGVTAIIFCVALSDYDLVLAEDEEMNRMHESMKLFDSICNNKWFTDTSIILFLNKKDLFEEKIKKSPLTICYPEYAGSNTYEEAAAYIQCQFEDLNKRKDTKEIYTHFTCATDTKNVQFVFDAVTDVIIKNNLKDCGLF
Sequence of DNA dC->dU-editing enzyme APOBEC-3G (Homo sapiens) (Q9HC16 whole entry, looked up): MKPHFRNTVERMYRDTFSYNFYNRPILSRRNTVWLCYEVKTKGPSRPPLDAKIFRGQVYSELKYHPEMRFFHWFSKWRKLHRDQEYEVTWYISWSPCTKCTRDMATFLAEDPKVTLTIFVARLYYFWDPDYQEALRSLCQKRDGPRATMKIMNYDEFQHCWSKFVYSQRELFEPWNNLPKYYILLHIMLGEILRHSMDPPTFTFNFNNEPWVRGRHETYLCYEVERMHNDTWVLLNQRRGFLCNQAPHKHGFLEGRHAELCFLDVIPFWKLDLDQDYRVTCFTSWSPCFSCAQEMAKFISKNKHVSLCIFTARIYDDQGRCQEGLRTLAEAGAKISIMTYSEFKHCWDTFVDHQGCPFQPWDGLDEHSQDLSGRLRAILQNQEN
Sequence of Alpha-galactosidase A (Homo sapiens) (P06280 whole entry, looked up): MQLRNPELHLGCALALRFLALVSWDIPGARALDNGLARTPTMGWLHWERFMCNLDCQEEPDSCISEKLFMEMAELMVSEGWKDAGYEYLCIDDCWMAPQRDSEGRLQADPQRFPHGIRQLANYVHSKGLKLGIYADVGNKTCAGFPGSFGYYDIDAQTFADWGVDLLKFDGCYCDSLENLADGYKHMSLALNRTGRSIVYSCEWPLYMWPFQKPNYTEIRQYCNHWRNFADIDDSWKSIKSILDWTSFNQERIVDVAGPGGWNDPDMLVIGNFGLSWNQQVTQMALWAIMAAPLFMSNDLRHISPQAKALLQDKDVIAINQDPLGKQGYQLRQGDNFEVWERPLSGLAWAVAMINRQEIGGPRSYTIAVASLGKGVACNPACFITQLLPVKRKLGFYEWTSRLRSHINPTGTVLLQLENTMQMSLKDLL

Oc1ccc(/C=C\c2cc(O)cc(O)c2)cc1
active: [2] 2.51 µM | [4] 3.16 µM
inactive: all other assays above

— PubChem BioAssay (NCATS)
